Pf growth 96h: inhibits malaria parasite growth, 96 h. 6.9% of 320,000 active. P. falciparum luciferase reporter growth, 96 h. Potency, µM (highest dose often 28.7 µM), for inactives: at the highest dose activity change, negative = inhibition, actives largely listed as inhibitors
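Cell-based qHTS: luciferase-tagged P. falciparum in erythrocytes (2% hematocrit, 0.05% parasitemia final) incubated with compounds for 96 hours, 37 C, 5% CO2; luciferase detection reagent then added and luminescence measured.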
Pf growth 48h: inhibits P. falciparum growth in the first generation, 48 h; P. falciparum luciferase growth in erythrocytes, 48 h; Potency, µM (series often up to 28.7 µM), for inactives: at the highest dose activity change, negative = inhibition, usual class: inhibitors; 5.9% of 310,000 active; AID 504832
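First compound was added to culture medium, then infected red cells at 0.1% parasitemia and 2% hematocrit (final). After incubation at 37 C under 5% CO2, luciferase detection reagent was dispensed and light output recorded.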
HCV inh: HCV inhibition | Huh7.5.1 HCVcc-Cre infection, luciferase reporter, 44 h | Potency, µM (series often up to 41.8 µM), without a hit: at the highest dose activity change, negative = inhibition, hits mostly inhibitors | 3.4% of 340,000 active | AID 651820
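Luciferase read-out (15 sec integration) after a 15 min room-temperature substrate step quantifies HCVcc-Cre infection. Cells, 1,000 per well, had compound added 4 h post-plating, then virus at ~0.5 moi, and were cultured 44 h.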
AMA1 RON2 block: inhibitors of Plasmodium falciparum AMA1-RON2 interaction; Potency, µM (top dose mostly 58.2 µM), for inactives: at the highest dose activity change, negative = inhibition, hits mostly inhibitors; 0.2% of 360,000 active; AID 720542; AlphaScreen AMA1-biotinylated RON2 peptide binding;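 note: 0% = vehicle wells and -100% = peptide control; nearly all actives have a fitted effect of over 45% in size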
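AMA1 (3D7) with his tag at 25 nM final met compounds first, then biotinylated RON2 peptide at 25 nM; detection used donor plus acceptor beads, 10 µg/mL apiece, read by AlphaScreen after 30 min at room temperature.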
Numbers without * were called inactive; ? = inconclusive; . = no result given. The list is not random: actives were taken first. Their share in the collection is about 11%. Calls come from the whole dose curve; as a rule, active = well fitted curve in the direction sought with a large enough effect; inconclusive = small, poorly fitted or top-dose-only effect, or another doubt; inactive = no such curve, though single readings can be large; an effect the other way counts as inactive or inconclusive. Unless noted, % is set by controls: 0 for no effect and ±100 for the full control effect; potency is the fitted concentration of half-maximal effect.

SMILES	Pf growth 96h	Pf growth 48h	HCV inh	AMA1 RON2 block
CC1c2ccsc2CCN1C(=O)NC(=O)c1ccc(Cl)cc1 (stereo not given)	?	-5.3%	-20.3%	6.7%
CCc1ccc(CN(C)C(=O)CCc2nnc(CCc3ccccc3OC)o2)nc1	1.2%	-9.7%	?	-7.4%
CCOC(=O)N/N=C/c1c(F)c(F)c(F)c(F)c1F	?	-14.8%	-12.6%	8.1%
CC(Cc1ccccn1)NC(=O)c1ccc(OC2CCN(CCc3ccccc3)CC2)cc1 (stereo not given)	13.0%	11.7µM*	?	-4.5%
CCO[C@@H]1OC(C(=O)N2CCN(Cc3ccc4c(c3)OCO4)CC2)=C[C@H](C2CCCCC2)[C@H]1CCCO	0.928µM*	?	?	-5.2%
Cc1ccc(-c2noc(CCC(=O)Nc3ccc4c(c3)OCO4)n2)cc1	2.33µM*	23.0%	-8.9%	-7.1%
COc1cc(COCC(O)CN2CCN(CCN3C(=O)c4cccc5cccc(c45)C3=O)CC2)cc(OC)c1OC (stereo not given)	?	?	3.55µM*	-22.8%
O=C(/C=C/c1ccc(OC(F)F)cc1)Nc1cccc(S(=O)(=O)N2CCOCC2)c1	?	-13.3%	5.62µM*	1.6%
Cc1ccccc1-c1nc(CN2CCCC(C(=O)NCc3cccnc3)C2)c(C)o1 (stereo not given)	101.6%	?	?	2.7%
Cc1ccccc1NS(=O)(=O)c1cc(C(=O)N2CCCC2)ccc1Cl	10.8%	-28.6%	.	-0.1%
Oc1ccc2ccccc2c1CN1CCCCC1	.	.	-9.6%	-5.9%
COc1ccc(CN2CCC(CO)(Cc3cccc(C(F)(F)F)c3)CC2)cc1Cn1cccn1	156.4%	?	?	-3.1%
CN1CCN(S(=O)(=O)c2ccc(NC(=S)NC(=O)c3ccccc3)cc2)CC1	.	-27.6%	1.5%	6.0%
Cc1ccn(CCC(=O)N2CCCC(CCC(=O)N3CCN(c4ccccn4)CC3)C2)n1 (stereo not given)	-7.3%	9.8%	3.1%	-0.2%
CN(C)S(=O)(=O)c1ccc(NC(=O)Cc2ccc(S(=O)(=O)N3CCOCC3)s2)cc1	9.28µM*	?	11.9%	?
Cc1ccc2c(c1)[nH]c1c(N3CCN(Cc4ccccc4)CC3)ncnc12	?	0.522µM*	3.16µM*	-9.9%
COC(=O)c1cn(NC(=O)c2cc(OC)cc(OC)c2)c(=O)c2ccccc12	-23.3%	-8.1%	-10.2%	16.4%
CCCN1CCC(CCOc2ccccc2)(C(=O)OCC)CC1	?	2.9%	-0.4%	-2.1%
Cc1oc(-c2ccc(Cl)cc2)nc1CN1CCCC(C(=O)NCc2ccco2)C1 (stereo not given)	?	14.0%	12.6µM*	6.5%
Cc1cc(C)c2nc(NNC(=O)c3cc(=O)c4ccccc4o3)sc2c1	?	?	-21.8%	79.7%
CC(C)(C)c1ccc(OCCN2CCCC2)cc1	?	-22.5%	0.3%	-10.8%
COC(=O)c1ccccc1NC(=O)[C@@H]1CCC(=O)N1C1OC(=O)c2c1ccc(OC)c2OC (stereo not given in full)	-10.1%	24.4%	-5.3%	-1.7%
O=C(c1ccco1)N(CCCN1CCOCC1)c1nc(-c2ccc(F)cc2)cs1	-6.2%	?	11.2µM*	-22.1%
CO/N=C(/C(=O)N[C@@H]1C(=O)N2C(C(=O)O)=C(COC(N)=O)CS[C@H]12)c1ccco1	16.9µM*	15.1µM*	.	.
O=C(c1cc2n(n1)C(C(F)(F)F)CC(c1ccco1)N2)N1CCc2ccccc2C1 (stereo not given)	.	?	-13.6%	-6.9%
SMILES	Pf growth 96h	Pf growth 48h	HCV inh	AMA1 RON2 block
O=C1[C@H]2[C@@H](c3ccc(Cl)cc3)N3C(=O)N(c4cccc(Br)c4)C(=O)[C@@]3(Cc3ccc(Cl)cc3)[C@H]2C(=O)N1C1CCCCC1	11.7µM*	?	-8.4%	-9.3%
Cc1cccc(NC(=S)N2CCC(NC(=O)c3cccc(F)c3)CC2)c1	?	-1.4%	18.0%	-17.9%
COc1ccc(C[C@H]2CN3C(=NC[C@H]3Cc3ccccc3)N2CCNC(=O)CCC2CCCCC2)cc1	4.65µM*	?	-6.6%	-2.3%
Cc1sc2nc(C3CC3)nc(N3CCN(C(=O)c4ccc(F)cc4)CC3)c2c1C	3.2%	?	?	-15.9%
CCOC(=O)[C@H]1[C@H]2COc3ccc(OC)cc3[C@@H]2N2C(=O)CN(Cc3ccc(Cl)cc3)C(=O)[C@@]12C	?	14.7µM*	?	-1.8%
CCO[C@H]1OC(C(=O)N2CCCCCCC2)=C[C@@H](C2CCCCC2)[C@@H]1CCCO	9.28µM*	?	7.3%	-0.6%
Cc1ccc(-n2ncc(C(=O)Nc3cc(Cl)cc(Cl)c3)c2C2CCNCC2)cc1C	-13.8%	?	12.6µM*	-9.2%
O=C1c2ccccc2C(=O)C1c1ccc(Br)cc1	15.1µM*	?	4.8%	12.9%
CCOc1ccc2[nH]c3c(N4CCN(c5ccccn5)CC4)ncnc3c2c1	-5.0%	?	1µM*	-3.0%
CN(C(=O)c1cccc(NC(=O)Cc2ccc([N+](=O)[O-])cc2)c1)C1CCCCC1	.	.	3.16µM*	-2.9%
O=C(Cn1c(=O)oc2cc(S(=O)(=O)N3CCCC3)ccc21)N1CCN(c2ccccn2)CC1	11.7µM*	-7.2%	?	-4.5%

Assay outcomes (PubChem BioAssay)
